In PubChem BioAssay AID493168 (National Center for Advancing Translational Sciences (NCATS), 2011):
Inconclusive results are not listed. A call without a number means that no potency is given here. Calls of active or inactive are those of the source. Calls follow the shape of the dose curve; as a rule, active = well fitted inhibition curve with a large enough effect; inconclusive = small, poorly fitted or top-dose-only effect, or effect the other way; inactive = flat fitted curve, though single readings scatter.

Biological target: Ubiquitin carboxyl-terminal hydrolase 2 (Homo sapiens) (UniProt O75604)
Sequence (O75604 whole entry, looked up): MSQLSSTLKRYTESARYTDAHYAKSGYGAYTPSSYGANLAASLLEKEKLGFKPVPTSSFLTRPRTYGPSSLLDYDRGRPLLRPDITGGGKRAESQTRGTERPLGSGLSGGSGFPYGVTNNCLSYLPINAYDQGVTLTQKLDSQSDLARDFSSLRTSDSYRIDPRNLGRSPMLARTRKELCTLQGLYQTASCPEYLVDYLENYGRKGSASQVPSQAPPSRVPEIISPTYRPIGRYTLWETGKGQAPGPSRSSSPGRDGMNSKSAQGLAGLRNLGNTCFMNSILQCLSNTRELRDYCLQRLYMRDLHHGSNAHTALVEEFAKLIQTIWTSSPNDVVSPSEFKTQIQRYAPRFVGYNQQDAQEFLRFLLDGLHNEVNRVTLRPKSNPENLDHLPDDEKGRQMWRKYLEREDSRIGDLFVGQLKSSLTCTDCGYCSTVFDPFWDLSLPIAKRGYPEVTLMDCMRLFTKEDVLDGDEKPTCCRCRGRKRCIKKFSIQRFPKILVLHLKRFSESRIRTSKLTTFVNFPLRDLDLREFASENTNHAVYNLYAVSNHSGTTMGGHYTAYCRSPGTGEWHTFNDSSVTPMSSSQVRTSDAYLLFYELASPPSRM
Assay: Confirmation Assay for Inhibitors of Ubiquitin-specific Protease USP2a Using CHOP2 as the Reporter; also: nearly all actives have a fitted effect of over 55% in size
Method in brief: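 USP2 core (10 nM final) was preincubated with compound for 30 min at RT in Tris-HCl pH 8.0, CaCl2, beta-mercaptoethanol, CHAPS. Ub-CHOP2 and reporter substrate (25 nM final each) were added, and fluorescence (Ex 485/Em 531 nm) was read after 60 min.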
Potency is read from the fitted curve at half-maximal effect.

Q: With `CCCOc1ccc(-c2nc(C#N)c(N3CCN(CC)CC3)o2)cc1` as the compound, how does the Potency read?
A: Its Potency is “inactive”.

Q: With `CCc1cc2cccc(C)c2nc1SCC(=O)N1CCN(C(=O)c2ccco2)CC1` as the compound, how does the Potency read?
A: Its Potency is “inactive”.

Q: For `Cc1cccc(Nc2nc(NCc3ccco3)c3ccccc3n2)c1`, which Potency is on record?
A: The Potency was “inactive”.

Q: How did the Potency turn out when `C[C@](N)(Cc1ccc(O)c(O)c1)C(=O)O` was run?
A: Its Potency is “inactive”.

Q: `O=C(O)/C=C/c1ccc(S(=O)(=O)Nc2ccccc2C(=O)Nc2ccc(F)cc2)cc1` was tested. Which Potency did it give?
A: Its Potency is “inactive”.

Q: For `O=C(N/N=C/c1ccc(-c2ccc(S(=O)(=O)Nc3ncccn3)cc2)o1)c1cc2ccccc2cc1O`, which Potency is on record?
A: The Potency was 9.27 µM (active).

Q: How did the Potency turn out when `CC[C@]12c3[nH]c4cc(-c5ccco5)ccc4c3CCN1C(=O)[C@@H](CC(=O)NC/C=C(\C)CCC=C(C)C)C[C@@H]2C(=O)N1CCN(C(=O)C2CC2)CC1` was run?
A: Its Potency is “inactive”.

Q: Which Potency does the source give for `CC(C)(C)C1CCC2(CC1)Nc1cccc3cccc(c13)N2` here?
A: Its Potency is “inactive”.

Q: How did the Potency turn out when `O=C(c1ccccc1)N1CCN(C2C3CC4CC(C3)CC2C4)CC1` (stereo not given) was run?
A: Its Potency is “inactive”.

Q: For `C=CC#CC[N+]1(CC#Cc2ccccc2)CCOCC1`, which Potency is on record?
A: The Potency was 3.69 µM (active).

Q: For `c1ccc(CN2CCN(CCOCCOc3cccc4ccccc34)CC2)cc1`, which Potency is on record?
A: Its Potency is “inactive”.

Q: For `Cc1ccc(C(C(=O)NC2CCCC2)N2CCc3ccccc32)cc1` (stereo not given), which Potency is on record?
A: The Potency was “inactive”.

Q: How did the Potency turn out when `O=S(=O)(NC1CCSc2ccccc21)c1ccccc1` (stereo not given) was run?
A: Its Potency is “inactive”.

Q: `CN(C)S(=O)(=O)c1ccc(C(=O)NCCN=C2NS(=O)(=O)c3ccccc32)cc1` was tested. Which Potency did it give?
A: Its Potency is “inactive”.

Q: `COc1cc(OC)cc(-c2c(C#Cc3ccsc3)c3cc(-c4ccc(OC)c(F)c4)ccc3n2C)c1` was tested. Which Potency did it give?
A: The Potency was “inactive”.

Q: For `N#C/C(=C\c1ccc(O)c(O)c1)C(=O)Nc1cccc2ncccc12`, which Potency is on record?
A: The Potency was 18.5 µM (active).

Q: How did the Potency turn out when `Cn1c(=O)c2c(nc(CN3CCN(C(=O)c4ccco4)CC3)n2CCCc2ccccc2)n(C)c1=O` was run?
A: The Potency was “inactive”.

Q: With `O=[N+]([O-])c1cc(-c2nnc(Nc3ccccc3)c3ccccc23)ccc1N1CCOCC1` as the compound, how does the Potency read?
A: The Potency was “inactive”.

Q: Which Potency does the source give for `COc1cccc(NC(=O)CSc2nncn2-c2ccccn2)c1` here?
A: Its Potency is “inactive”.

Q: `COc1ccc(NC(=O)CSc2nc(O)cc(=O)n2-c2ccc(OC)cc2)cc1` was tested. Which Potency did it give?
A: The Potency was “inactive”.

Q: Which Potency does the source give for `C#CCOCCOCCOCCNc1nc(N2CCN(C(=O)CCCCCCCCCCNC(=O)Cn3cc(CCCCCN)nn3)CC2)nc(N2CCN(C(=O)CCCCCCCCCCNC(=O)[C@H]([C@@H](C)CC)n3cc(CCCCCN)nn3)CC2)n1` here?
A: The Potency was 4.65 µM (active).

Q: For `O=C(CSc1nc(N2CCCCC2)nc(N2CCCCC2)n1)N1CCN(c2ccccc2)CC1`, which Potency is on record?
A: Its Potency is “inactive”.

Q: For `COc1ccc(/C=C2/SC(=S)N(c3ccc(S(=O)(=O)Nc4nccs4)cc3)C2=O)cc1`, which Potency is on record?
A: The Potency was 13.1 µM (active).

Q: How did the Potency turn out when `CN1CCN(Cc2c(O)ccc3c(=O)c(Oc4ccccc4Cl)c(C(F)(F)F)oc23)CC1` was run?
A: Its Potency is “inactive”.

Q: Which Potency does the source give for `CCC/C(O)=C1\C(=O)CC(C)(C)CC1=Nc1ccc(OC)cc1OC` here?
A: Its Potency is “inactive”.

Q: Which Potency does the source give for `O=C(COc1ccccc1)Nc1nnc(-c2ccc(Cl)s2)o1` here?
A: Its Potency is “inactive”.

Q: With `CCOc1ccccc1N1C(=O)CC(Nc2ccc(N3CCOCC3)cc2)C1=O` (stereo not given) as the compound, how does the Potency read?
A: The Potency was “inactive”.

Q: `CCN1C(=O)C(NC(C)=O)c2cc(OC)ccc21` (stereo not given) was tested. Which Potency did it give?
A: Its Potency is “inactive”.

Q: For `CCCn1c(N2CCN(Cc3cccc(C)c3)CC2)nc2c1c(=O)[nH]c(=O)n2C`, which Potency is on record?
A: Its Potency is “inactive”.

Q: For `CC(C)c1ccc(CCNC(=O)c2ccc([N+](=O)[O-])cc2)cc1`, which Potency is on record?
A: Its Potency is “inactive”.

Q: Which Potency does the source give for `O=C(CCCN1C(=O)c2ccccc2C1=O)NC1=NCCS1` here?
A: The Potency was “inactive”.

Q: Which Potency does the source give for `Nc1ccc2nc(-c3ccc(N)c(Cl)c3)[nH]c2c1` here?
A: Its Potency is “inactive”.

Q: How did the Potency turn out when `Cc1ccc(C)n1-c1cc(S(=O)(=O)N2CCOCC2)ccc1N1CCCC1` was run?
A: The Potency was “inactive”.

Q: `COC(=O)c1ccccc1NC(=O)CSc1nc(O)cc(=O)n1C1CCCC1` was tested. Which Potency did it give?
A: The Potency was “inactive”.

Q: With `O=C(NCCN1C(=O)CSC1=O)C1CC(=O)N(c2ccccc2)C1` (stereo not given) as the compound, how does the Potency read?
A: The Potency was “inactive”.

Q: How did the Potency turn out when `Cc1ccc(N2CCN(C(=O)CCc3nc4ccccc4[nH]3)CC2)c(C)c1` was run?
A: Its Potency is “inactive”.

Q: With `Cc1cc(=O)oc(C)c1C(=O)NCCc1ccccc1` as the compound, how does the Potency read?
A: Its Potency is “inactive”.

Q: How did the Potency turn out when `Cc1ccc(-c2c(C)n([O-])c3c([n+]2=O)CCC3)o1` was run?
A: The Potency was “inactive”.

Q: `CCOc1ccc2[nH]c(=O)c(CN(Cc3nnnn3Cc3ccco3)C3CCCCC3)cc2c1` was tested. Which Potency did it give?
A: Its Potency is “inactive”.

Q: For `CCNc1sc(C(=O)c2cccs2)c(N)c1-c1nc2ccccc2s1`, which Potency is on record?
A: The Potency was “inactive”.

Q: With `CC(C)(C)NC(=O)C(c1ccco1)N(C(=O)c1ccc(CN2CCOCC2)o1)c1ccccc1` (stereo not given) as the compound, how does the Potency read?
A: The Potency was “inactive”.

Q: For `O=C(CN1CCOCC1)Nc1ccc(C2CCCCC2)cc1`, which Potency is on record?
A: The Potency was “inactive”.

Q: `O=C(CSc1ccc2nnc(-c3cccc(F)c3)n2n1)N1CCCc2ccccc21` was tested. Which Potency did it give?
A: Its Potency is “inactive”.

Q: `CCc1nnc(NC(=O)CSc2nccn2-c2cccc(C)c2)s1` was tested. Which Potency did it give?
A: Its Potency is “inactive”.

Q: Which Potency does the source give for `CC1CCN(CC(O)COc2cccc(F)c2)CC1` (stereo not given) here?
A: The Potency was “inactive”.
